Experimental data published in ChEMBL document CHEMBL1157539, “Thousands of chemical starting points for antimalarial lead identification” (Nature, 2010).
Several values for one entry are separate records, joined by “and”; a condition that tells them apart may be missing. Equal values may be shown once.

Tests used:
Format in all cases: functional
Plasmodium falciparum [1] = assay: GSK_TCMDC: Inhibition of Plasmodium falciparum 3D7 in whole red blood cells, using parasite LDH activity as an index of growth. Test compounds present at 2uM
Plasmodium falciparum [2] = assay: GSK_TCMDC: Inhibition of Plasmodium falciparum Dd2 in whole red blood cells, using parasite LDH activity as an index of growth. Test compounds present at 2uM
HepG2 = assay: GSK_TCMDC: Percent inhibition of human HepG2 cell line. Test compounds present at 10uM.

Compound | Inhibition (Plasmodium falciparum [1]) | Inhibition (Plasmodium falciparum [2]) | Inhibition (HepG2)
CCCCCc1cc(O)c2c(c1)OC(C)(C)CC2C1=CCN(Cc2cccnc2)CC1.Cl.O (stereo not given) | 97% | 97% | 15%
O=C(C=Cc1ccc(-c2ccccc2)cc1)NC1CCC(CN2CCC(c3c[nH]c4ccccc34)CC2)CC1 (stereo not given) | 100% | 85% and 98% | 97% and 43%
CNCCCCCCc1ccc(CC(C)NCC(O)c2cccc(Cl)c2)cc1.Cl (stereo not given) | 94% | 76% | 22%
O=C(/C=C/c1ccc(Cl)c(Cl)c1)Nc1cccc(CN2CCC(c3c[nH]c4ccccc34)CC2)c1 | 99% | 91% | 15%
O=C(Cc1cc(=O)oc2cc(O)ccc12)NC1CCC(CN2CCC(c3c[nH]c4ccccc34)CC2)CC1 (stereo not given) | 96% | 0% | 5%
CC(Cc1ccc(NC(=O)CCNCc2ccccc2)cc1)NCCc1cccc(Cl)c1 (stereo not given) | 100% | 100% | 100%
CSc1nccc(-c2ccc(S(=O)(=O)NC3CCC(CN4CCC(c5c[nH]c6ccccc56)CC4)CC3)s2)n1 (stereo not given) | 100% | 33% and 67% | 61% and 36%
COC(=O)c1sccc1NC(=S)NC1CCC(CN2CCC(c3c[nH]c4ccccc34)CC2)CC1 (stereo not given) | 97% and 100% | 49% and 54% | 34% and 25%
CC1CN=C(Nc2ncc(Cl)cc2Cl)N1.Cl (stereo not given) | 99% | 3% | 2%
CC(=O)C1(c2ccccc2)CCN(CCC2(c3ccc(Cl)c(Cl)c3)CN(C(=O)Nc3cc(F)cc(F)c3)CCO2)CC1 (stereo not given) | 86% | 20% | 2%
Cc1ccc2[nH]cc(C3CCN(CC4CCC(NC(=O)/C=C/c5ccc(Cl)c(Cl)c5)CC4)CC3)c2c1 (stereo not given) | 100% and 94% | 86% and 46% | 37% and 29%
CC(=O)N(Cc1cccc(-c2ccc(CNCCc3ccccc3)cc2)c1)C1CCN(Cc2ccccc2)CC1.O=C(O)C(F)(F)F | 99% | 50% | 32%
O=C(/C=C/c1ccc(Cl)c(Cl)c1)N1CCC(CN2CCC(c3c[nH]c4ccccc34)C(O)C2)CC1 (stereo not given) | 99% | 14% | 37%
COc1cccc(O)c1CNCC(O)c1cccc(C(F)(F)F)c1 (stereo not given) | 98% | 96% | 31%
COCCSc1ccc(CC(C)NCC(O)c2cccc(Cl)c2)cc1.Cl (stereo not given) | 97% | 73% | 2%
CC(Cc1ccc(OCc2ccccc2)cc1)NCC(O)c1cccc(Cl)c1 (stereo not given) | 99% | 99% | 50%
CC(NC(C)(C)C)C(O)c1ccc(Cl)c(C(F)(F)F)c1.Cl (stereo not given) | 97% | 97% | 0%
CC(Cc1ccc(OCCCCOc2ccccc2)cc1)NCCCN1CCOCC1 (stereo not given) | 98% | 78% | 98%
Cc1[nH]c2cc(F)ccc2c1C1=CCN(CCCCC2(C)C(=O)Nc3c(F)cccc32)CC1 (stereo not given) | 96% | 89% | 15%
CN1C(=O)[C@H](NC(=O)[C@@H](Cc2ccccc2)NC(=S)Nc2ccccc2)N=C(c2ccccc2)c2ccccc21 | 86% | 23% | 0%

Compound | Inhibition (Plasmodium falciparum [1]) | Inhibition (Plasmodium falciparum [2]) | Inhibition (HepG2)
COC(=O)/C=C/c1ccc(CC(C)NCC(O)c2cccc(Cl)c2)cc1 (stereo not given) | 99% | 73% | 2%
Cc1[nH]c2cc(F)ccc2c1C1=CCN(CCCCC2(C)C(=O)Nc3ccccc32)CC1 (stereo not given) | 93% | 90% | 13%
O=C(/C=C/c1ccc(Cl)c(Cl)c1)NCc1ccc(CN2CCC(c3c[nH]c4ccccc34)CC2)cc1 | 100% | 86% | 59%
O=C(NCCC1CCN(CCc2c[nH]c3ccccc23)CC1)Nc1ccc(Cl)c(Cl)c1 | 100% | 5% | 18%
CC(Cc1ccc(OCCOc2ccccc2)cc1)NCC(O)c1cccc(Cl)c1 (stereo not given) | 99% | 99% | 12%
CN1CC=C(C=Cc2c[nH]c3ccccc23)CC1 | 86% | 64% | 14%
O=C(NC1CCN(CC2(c3ccc(Cl)cc3)CCC2)CC1)c1cscn1 | 98% | 95% | 0%
CS(=O)(=O)Nc1ccc2[nH]cc(C3CCN(CC4CCC(NC(=O)/C=C/c5ccccc5Cl)CC4)CC3)c2c1 (stereo not given) | 96% | 7% | 12%
Cc1ccc2c(C3=CCN(CCCCC4(C)C(=O)Nc5c(F)cccc54)CC3)c(C)[nH]c2c1 (stereo not given) | 95% | 89% | 5%
CCCc1cc([C@@H](O)[C@@H]2C[C@@H]3CCN2C[C@@H]3CC)c2ccccc2n1 | 100% | 57% | 9%
Oc1ccc(Cl)cc1CN1CCC(CCOC(c2ccccc2)c2ccc(Cl)cc2)CC1 (stereo not given) | 98% | 100% | 32%
CN(c1cc(NC(=O)c2cccs2)ccn1)C1CCN(Cc2cccc(C#N)c2)CC1.O=C(O)C(F)(F)F | 90% | 69% | 59%
O=C(NC1CCC(CN2CCC(c3c[nH]c4ccccc34)CC2)CC1)c1cc2ccccc2s1 (stereo not given) | 98% and 100% | 68% and 43% | 44%
COC(C(=O)OCCC1CCCN1C)(c1ccccc1)C1CCCCC1 (stereo not given) | 100% | 5% | 3%
CNCCCN(C)C(=O)Oc1c(Br)c(C)nc(C)c1-c1ccc(Oc2ccc(OC(F)(F)F)cc2)cc1.Cl | 96% | 96% | 17%
Br.COc1ccc(C[C@@H](C)NC[C@H](O)c2cccc(Cl)c2)cc1F | 88% | 76% | 2%
COCC(=O)N(Cc1cccc(-c2ccc(CNCCc3ccccc3)cc2)c1)C1CCN(Cc2ccccc2)CC1.O=C(O)C(F)(F)F | 93% | 45% | 44%
COCCNCc1ccc(-c2ccc(CN(C(=O)Nc3ccccc3)C3CCN(Cc4ccccc4)CC3)cc2)cc1.O=C(O)C(F)(F)F | 98% | 39% | 16%
O=C(Nc1ccccc1OC(F)(F)F)NC1CCC(CN2CCC(c3c[nH]c4ccccc34)CC2)CC1 (stereo not given) | 100% and 99% | 60% and 70% | 33% and 35%
Cc1cc(O)cc2c(C3CCN(CC4CCC(NC(=O)/C=C/c5ccccc5Cl)CC4)CC3)c[nH]c12 (stereo not given) | 99% | 84% | 21%

Compound | Inhibition (Plasmodium falciparum [1]) | Inhibition (Plasmodium falciparum [2]) | Inhibition (HepG2)
Cc1[nH]c2ccccc2c1C1=CCN(CCN2CCOc3c(Br)cccc3C2=O)CC1 | 97% | 76% | 15%
CN(c1ccnc(Nc2ccc(CS(C)(=O)=O)cc2)n1)C1CCN(Cc2ccccc2)CC1 | 83% | 9% | 10%
O=C(/C=C/c1ccc(F)c(C(F)(F)F)c1)N1CCC(CN2CCC(c3c[nH]c4ccccc34)CC2)CC1 | 98% | 1% | 23%
CC[C@H]1CN2CC[C@H]1C[C@@H]2[C@@H](O)c1ccnc2ccc(OC)cc12.Cl | 100% | 95% | 0%
FC(F)(F)c1cccc(N2CCC(CN3CCC(c4c[nH]c5ccccc45)CC3)CC2)n1.O=C(O)C(F)(F)F | 84% | 10% | 41%
CC(C)NC(=O)Cn1cc(C2CCN(CC3CCN(C(=O)/C=C/c4ccc(Cl)c(Cl)c4)CC3)CC2)c2ccccc21.O=C(O)C(F)(F)F | 97% | 55% | 31%
CCOC(=O)c1c(C)n(C2CCCCCC2)c2cc(Br)c(O)cc12 | 87% | 45% | 0%
COc1cc(NCCCNC(=O)c2cn(Cc3ccccc3)c3ccccc23)nc2ccccc12 | 100% | 66% | 13%
CCCc1c(C(=O)NC2CCC(CN3CCC(c4c[nH]c5ccccc45)CC3)CC2)cnn1-c1c(Cl)cc(Cl)cc1Cl (stereo not given) | 100% | 49% | 41%
CCCCCSc1cc(O)c(C(CNC)C(C)C)cc1OC.O=C(O)/C=C\C(=O)O (stereo not given) | 100% | 99% | 5%
O=C(NC1CCC(CN2CCC(c3c[nH]c4ccccc34)CC2)CC1)c1ccc(-c2ccccc2[N+](=O)[O-])o1 (stereo not given) | 100% | 34% | 24%
COc1ccc2[nH]cc(C3=CCN(Cc4ccccc4)CC3)c2c1 | 90% | 84% | 51%
O=C(CCC(=O)c1ccc2c3c(cccc13)CC2)NC1CCC(CN2CCC(c3c[nH]c4ccccc34)CC2)CC1 (stereo not given) | 96% | 13% | 34%
Br.Cc1ccccc1C1=CCN(CCCN2c3ccccc3Sc3ccc(Cl)cc32)CC1 | 90% | 30% | 14%
CCCCCc1cc(O)c2c(c1)OC(C)(C)c1ccncc1-2.Cl | 99% | 57% | 0%
CC[C@H]1CN2CC[C@@H]1C[C@H]2[C@H](O)c1cc(-c2cc(Cl)cc(Cl)c2)nc2ccc(OC)cc12 | 99% | 97% | 0%
O=C(/C=C/c1ccc(Cl)c(Cl)c1)NC1CCC(N2CCC(c3c[nH]c4ccc(O)cc34)CC2)CC1 (stereo not given) | 97% | 16% | 10%
c1ccc(C(OCCC2CCN(Cc3cccnc3)CC2)c2ccccc2)cc1 | 99% | 98% | 12%
CN(Cc1ccccc1)C1CCN(CCc2c[nH]c3ccc(F)cc23)CC1.O=C(O)C(F)(F)F | 100% | 91% | 28%
CC[C@H]1CN2CC[C@H]1C[C@H]2[C@H](O)c1cc(N2CCC3CCCCC3C2)nc2ccc(OC)cc12 (stereo not given in full) | 100% | 99% | 50%
